The list is not random: actives were taken first. Their share in the collection is about 3.5%.
BoNT-A LC inh2: inhibitors of Botulinum neurotoxin A light chain protease; multiplex microsphere protease substrate cleavage, flow cytometry; inhibition, % at 10 µM; hit rate 0.17% among 360,000; AID 588499; further: plate controls were buffer without enzyme for full effect and enzyme alone for no effect
BoNT-F LC inh: BoNT F light chain protease inhibition; Multiplex microsphere protease cleavage assay, flow cytometry; inhibition, % at 10 µM; hit rate 0.22% among 360,000; in the data active means inhibition above about 35%, passing the limit was not always enough; inconclusive means no clear call, values can overlap the other calls; further: plate controls were buffer without enzyme for full effect and enzyme alone for no effect
Anthrax LF prot: blocks Bacillus anthracis lethal factor protease; inhibition, % at 10 µM; hit rate 0.12% among 360,000; AID 588501; multiplex microsphere protease cleavage assay, LF; further: plate controls were buffer without enzyme for full effect and enzyme alone for no effect
Bead autofluor: compound fluorescence in toxin protease inhibitor counterscreen; hit rate 3.1% among 360,000; fluorescence intensity (test concentration not listed); compound autofluorescence counterscreen, microsphere flow cytometry; stronger effect = higher value; in the data active means fluorescence intensity above about 16000; inconclusive means no clear call, values can overlap the other calls
SARS 3CLpro inh: SARS-CoV 3CLpro protease inhibition; recombinant SARS-CoV 3CLpro, quenched FRET peptide cleavage; hit rate 0.14% among 290,000; inhibition, % at 6 µM; P0C6X7; in the data active means inhibition above about 12%
BoNTA LC inh 1: inhibitors of Botulinum neurotoxin A light chain protease; shares compounds with BoNT-F LC inh; multiplex microsphere protease assay, flow cytometry; inhibition, % at 10 µM; hit rate 3% among 720; AID 602139; in the data active means inhibition above about 32%
BoNT-F LC CP1: BoNT/F light chain protease inhibition. shares compounds with BoNT-F LC inh. multiplex microsphere protease cleavage assay, flow cytometry. inhibition, % at 10 µM. 720 tested, under 10 active; call rule not given here
LF protease CP1: blocks anthrax lethal factor protease. shares compounds with BoNT-F LC inh. multiplex microsphere protease cleavage assay, LF. inhibition, % at 10 µM. 720 tested, under 10 active; call rule not given here
* marks the source's active call; other numbers are inactive results; ? = inconclusive; . = not tested or not shown. Unless noted, no stated cut-off is given here; in the data, active means inhibition above about 30%; inconclusive means no clear call, values can overlap the other calls; inactive means below that.

SMILES	BoNT-A LC inh2	BoNT-F LC inh	Anthrax LF prot	Bead autofluor	SARS 3CLpro inh	BoNTA LC inh 1	BoNT-F LC CP1	LF protease CP1
Cc1ccc(-c2noc(CN(C(=O)c3cccc(Br)c3)C(C)C)n2)cc1	0	3	-4	5996	-2	.	.	.
Cn1c(=O)c2c(nc(NCc3ccc4c(c3)OCO4)n2Cc2ccccc2)n(C)c1=O	0	-2	-2	3740	0	.	.	.
CC(C)(C)c1ccc(C(=O)Nc2c3c(nn2C(C)(C)C)CS(=O)(=O)C3)cc1	4	-8	-6	?	2	.	.	.
Cc1ccc(Cn2c(CN3CCOCC3)nc3c2c(=O)[nH]c(=O)n3C)cc1	4	2	-2	22053*	4	.	.	.
Cc1ccc(C)c2nc3sc(C(=O)N4CCCc5ccccc54)c(N)c3cc12	28	22	30*	14402	6	14	7	5
CCC1(C)CC(=O)N(c2ccc(C(=O)O)c(O)c2)C1=O (centres undefined)	0	2	-2	5973	4	.	.	.
COc1ccc(CC(=O)NCc2ccccc2)cc1S(=O)(=O)N1CCOCC1	0	-3	4	8566	-8	.	.	.
O=C(OC1CC2CC1[C@H]1CCCCN1C2=O)N1CCN(c2ccccc2)CC1 (some centres undefined)	0	-1	1	5767	.	.	.	.
Cn1c(SCC(N)=O)nnc1-c1cnccn1	-1	-5	-4	4360	3	.	.	.
O=C(CCCn1c(SCC(=O)Nc2ccccc2Cl)nc2ccccc2c1=O)NCC1CCCO1 (centres undefined)	-2	-9	-2	4850	4	.	.	.
OC[C@H]1O[C@@H](c2nc(-c3ccc4c(c3)CCO4)no2)[C@H](O)[C@@H](O)[C@H]1O	0	-8	0	3952	.	.	.	.
COc1ccc(C(=O)NCCn2ccc3ccccc32)cc1OC	14	12	23	5089	1	0	0	-2
CC(C)C(=O)Nc1ccc(NC(=S)NC(=O)c2cc3ccccc3o2)cc1	-1	-8	1	4307	1	.	.	.
COCc1cc(C)n(CC(=O)Nc2ccccc2C(=O)OC)c(=O)c1C#N	-4	-57	-8	3867	1	.	.	.
COc1ccc(CNC(=O)CN(C(=O)CCC(=O)Nc2ccccn2)c2cc(C)ccc2C)cc1	-2	-7	32*	3145	4	1	-4	5
CC(C)n1c2ccccc2c2nc3ccccc3nc21	55*	2	27	4635	3	25	3	12
CC1=C(C(=O)Nc2ccccc2C(=O)NCCCOC(C)C)SCCO1	-1	3	3	3105	-4	.	.	.
O=C1CS(=O)(=O)N(Cc2cccc(F)c2)c2ccc(Br)cc21	0	6	1	3804	.	.	.	.
CN(C)c1cccc(C(=O)NCCCn2ccc3ccccc32)c1	-2	0	2	5879	2	1	-1	1
Cc1ccc(C)c(OCCCCn2ccnc2)c1	0	0	2	10363	-3	.	.	.
CCCc1oc(C(=O)O)cc1CN1CCOCC1	8	42*	12	8574	2	-1	1	1
Cc1nn(Cc2ccc(Cl)cc2)c(=O)n1N(C)c1ncc(C(F)(F)F)cc1Cl	0	-20	-5	4712	-1	.	.	.
COc1ccccc1Oc1ccc2c(c1)C(=O)N(CC(=O)O)C2=O	-1	38*	2	3877	-1	-1	1	-1
CN(CCOc1ccccc1)C(=O)c1cc([N+](=O)[O-])cc([N+](=O)[O-])c1	5	42*	2	4483	7	-1	-10	-2
CSc1nc2ccc(NS(=O)(=O)c3ccc(Cl)s3)cc2s1	0	0	1	4394	7	.	.	.
SMILES	BoNT-A LC inh2	BoNT-F LC inh	Anthrax LF prot	Bead autofluor	SARS 3CLpro inh	BoNTA LC inh 1	BoNT-F LC CP1	LF protease CP1
COC(=O)c1ccc[n+](CC(=O)Nc2ccc(OC(F)F)cc2)c1	0	-9	1	4403	-2	.	.	.
Cc1ccc2nc3c(cc2c1)c(NC(=O)C(C)(C)C)nn3CC(C)C	2	15	49*	2974	1	1	2	0
O=[N+]([O-])c1ccc(Sc2cccc3cccnc23)c2cccnc12	24	8	30*	4230	0	17	4	13
COc1ccc2c(C)cc(SCC(=O)NC3CCCC3)nc2c1	0	1	-8	4171	.	.	.	.
CCOc1ccccc1OCCCC(=O)NCCc1ccc(S(N)(=O)=O)cc1	-2	-2	-2	6338	-5	.	.	.
COc1ccc(S(=O)(=O)N(C)C)cc1NC(=O)CCNC(=O)c1ccco1	0	41*	6	3795	2	0	-3	2
COC(=O)C1CCN(C(=O)CN(C)Cc2ccc(C(C)(C)C)cc2)CC1	0	36*	3	3751	-2	2	2	5
COc1ccc(N2CCN(C(=O)CSc3nnc4c(C)cc5c(C)cc(C)cc5n34)CC2)cc1	1	-7	0	6079	-4	.	.	.
O=c1c2c(-c3ccccc3)csc2nc2c3ccccc3c(NCCN3CCOCC3)nn12	32*	2	5	4402	-4	7	-8	2
O=S(=O)(NCC(Nc1ccc(Cl)cc1)c1ccccc1)c1ccccc1 (centres undefined)	-6	-40	-4	2781	2	.	.	.
O=C1c2ccccc2C(=O)N1CCc1csc(NNc2nc(CCN3C(=O)c4ccccc4C3=O)cs2)n1	-1	-2	-7	3181	6	.	.	.
CCOC(=O)c1sc(=S)n(-c2ccc(C)cc2)c1N	-4	-18	-2	4173	0	.	.	.
CN1CCN(c2nc(C(N)=O)cc(-c3ccccc3)n2)CC1	0	36*	0	4065	-1	1	-4	-2
O=C1/C(=C/c2ccc(O)cc2)SC(=S)N1Cc1cccnc1	1	4	-1	2010	6	.	.	.
COc1cc(OC)cc(C(=O)NCCn2ccc3ccccc32)c1	5	4	4	6827	0	0	-5	4
COc1cc(C(=O)N/N=C/c2ccc(OC(=O)c3cccc(C)c3)c(OC)c2)ccc1O	1	-8	0	5093	-6	.	.	.
Cc1ccc(S(=O)(=O)NC2(C(F)(F)F)C(=O)Nc3c2c(=O)n(C)c(=O)n3C)cc1 (centres undefined)	0	2	-7	7134	-2	.	.	.
Cn1c(CO)cnc1SCc1ccc(F)cc1	0	0	-4	4641	3	.	.	.
CCCC(=O)c1cc(F)c(N2CCN(C(=O)OCC)CC2)cc1C	0	-10	0	8786	-4	.	.	.
Clc1ccc(/C=C/c2ncc[nH]2)c(Cl)c1	5	40*	-8	3685	1	0	-6	-1
COc1ccc(S(=O)(=O)N2CCSC2C)cc1C (centres undefined)	-2	44*	20	3569	-11	-1	-5	-5
